Experimental data from publication PMC11062922 (Nature Chemical Biology, 2023).
Read-outs that look alike come from different tables or passages of the source.

Tested on: PRKD3
Conditions: read-out: apparent Kd, n = 1

Substance: Lestaurtinib
- potency estimated from few doses (compound concentrations:100 nM and 1000 nM (sheet 'Lestaurtinib' of Supplementary Table 1),run:Lestaurtinib_02438_R1,Plate:MR008): 84.2 nM
- potency estimated from few doses (compound concentrations:100 nM and 1000 nM (sheet 'Lestaurtinib' of Supplementary Table 1),run:Lestaurtinib_02438_R2,Plate:MR008): 51.6 nM
- potency estimated from few doses (compound concentrations:100 nM and 1000 nM (sheet 'Lestaurtinib' of Supplementary Table 1),run:Lestaurtinib_02438_R3,Plate:MR008): 82.5 nM
- potency estimated from few doses (compound concentrations:100 nM and 1000 nM (sheet 'Lestaurtinib' of Supplementary Table 1),run:Lestaurtinib_02443_R1,Plate:MR009): 91.7 nM
- potency estimated from few doses (compound concentrations:100 nM and 1000 nM (sheet 'Lestaurtinib' of Supplementary Table 1),run:Lestaurtinib_02473_R1,Plate:MR010): 77.7 nM
- potency estimated from few doses (compound concentrations:100 nM and 1000 nM (sheet 'Lestaurtinib' of Supplementary Table 1),run:Lestaurtinib_02473_R3,Plate:MR010): 79.7 nM
- potency estimated from few doses (compound concentrations:100 nM and 1000 nM (sheet 'Lestaurtinib' of Supplementary Table 1),run:Lestaurtinib_02482_R1,Plate:MR011): 95.2 nM
- potency estimated from few doses (compound concentrations:100 nM and 1000 nM (sheet 'Lestaurtinib' of Supplementary Table 1),run:Lestaurtinib_02482_R3,Plate:MR011): 132 nM
- potency estimated from few doses (compound concentrations:100 nM and 1000 nM (sheet 'Lestaurtinib' of Supplementary Table 1),run:Lestaurtinib_02487_R1,Plate:MR012): 90.9 nM
- potency estimated from few doses (compound concentrations:100 nM and 1000 nM (sheet 'Lestaurtinib' of Supplementary Table 1),run:Lestaurtinib_02487_R2,Plate:MR012): 84.9 nM
- potency estimated from few doses (compound concentrations:100 nM and 1000 nM (sheet 'Lestaurtinib' of Supplementary Table 1),run:Lestaurtinib_02487_R3,Plate:MR012): 94.1 nM
- potency estimated from few doses (compound concentrations:100 nM and 1000 nM (sheet 'Lestaurtinib' of Supplementary Table 1),run:Lestaurtinib_02496_R2,Plate:MR013): 79 nM
- potency estimated from few doses (compound concentrations:100 nM and 1000 nM (sheet 'Lestaurtinib' of Supplementary Table 1),run:Lestaurtinib_02496_R3,Plate:MR013): 79.4 nM
- potency estimated from few doses (compound concentrations:100 nM and 1000 nM (sheet 'Lestaurtinib' of Supplementary Table 1),run:Lestaurtinib_02566_R2,Plate:MR014): 57.7 nM
- potency estimated from few doses (compound concentrations:100 nM and 1000 nM (sheet 'Lestaurtinib' of Supplementary Table 1),run:Lestaurtinib_02566_R3,Plate:MR014): 52.9 nM
- potency estimated from few doses (compound concentrations:100 nM and 1000 nM (sheet 'Lestaurtinib' of Supplementary Table 1),run:Lestaurtinib_02572_R1,Plate:MR015): 45.9 nM
- potency estimated from few doses (compound concentrations:100 nM and 1000 nM (sheet 'Lestaurtinib' of Supplementary Table 1),run:Lestaurtinib_02577_R1,Plate:MR016): 100 nM
- potency estimated from few doses (compound concentrations:100 nM and 1000 nM (sheet 'Lestaurtinib' of Supplementary Table 1),run:Lestaurtinib_02577_R2,Plate:MR016): 87.6 nM
- potency estimated from few doses (compound concentrations:100 nM and 1000 nM (sheet 'Lestaurtinib' of Supplementary Table 1),run:Lestaurtinib_02577_R3,Plate:MR016): 59.2 nM
- potency estimated from few doses (compound concentrations:100 nM and 1000 nM (sheet 'Lestaurtinib' of Supplementary Table 1),run:Lestaurtinib_02584_R1,Plate:MR017): 95.1 nM
- potency estimated from few doses (compound concentrations:100 nM and 1000 nM (sheet 'Lestaurtinib' of Supplementary Table 1),run:Lestaurtinib_02584_R2,Plate:MR017): 100 nM
- potency estimated from few doses (compound concentrations:100 nM and 1000 nM (sheet 'Lestaurtinib' of Supplementary Table 1),run:Lestaurtinib_02584_R3,Plate:MR017): 113 nM
- potency estimated from few doses (compound concentrations:100 nM and 1000 nM (sheet 'Lestaurtinib' of Supplementary Table 1),run:Lestaurtinib_02601_R2,Plate:MR018): 71.2 nM
- potency estimated from few doses (compound concentrations:100 nM and 1000 nM (sheet 'Lestaurtinib' of Supplementary Table 1),run:Lestaurtinib_02601_R3,Plate:MR018): 77.1 nM
- potency estimated from few doses (compound concentrations:100 nM and 1000 nM (sheet 'Lestaurtinib' of Supplementary Table 1),run:Lestaurtinib_02606_R1,Plate:MR019): 69.4 nM
- potency estimated from few doses (compound concentrations:100 nM and 1000 nM (sheet 'Lestaurtinib' of Supplementary Table 1),run:Lestaurtinib_02606_R2,Plate:MR019): 130 nM
- potency estimated from few doses (compound concentrations:100 nM and 1000 nM (sheet 'Lestaurtinib' of Supplementary Table 1),run:Lestaurtinib_02606_R3,Plate:MR019): 130 nM
- potency estimated from few doses (compound concentrations:100 nM and 1000 nM (sheet 'Lestaurtinib' of Supplementary Table 1),run:Lestaurtinib_02624_R1,Plate:MR020): 67.4 nM
- potency estimated from few doses (compound concentrations:100 nM and 1000 nM (sheet 'Lestaurtinib' of Supplementary Table 1),run:Lestaurtinib_02624_R2,Plate:MR020): 90.4 nM
- potency estimated from few doses (compound concentrations:100 nM and 1000 nM (sheet 'Lestaurtinib' of Supplementary Table 1),run:Lestaurtinib_02624_R3,Plate:MR020): 79.8 nM
- potency estimated from few doses (compound concentrations:100 nM and 1000 nM (sheet 'Lestaurtinib' of Supplementary Table 1),run:Lestaurtinib_02724_R1,Plate:MR021): 56.1 nM
- potency estimated from few doses (compound concentrations:100 nM and 1000 nM (sheet 'Lestaurtinib' of Supplementary Table 1),run:Lestaurtinib_02724_R2,Plate:MR021): 71.1 nM
- potency estimated from few doses (compound concentrations:100 nM and 1000 nM (sheet 'Lestaurtinib' of Supplementary Table 1),run:Lestaurtinib_02724_R3,Plate:MR021): 59.7 nM
- potency estimated from few doses (compound concentrations:100 nM and 1000 nM (sheet 'Lestaurtinib' of Supplementary Table 1),run:Lestaurtinib_02741_R1,Plate:MR023): 88.2 nM
- potency estimated from few doses (compound concentrations:100 nM and 1000 nM (sheet 'Lestaurtinib' of Supplementary Table 1),run:Lestaurtinib_02741_R2,Plate:MR023): 56.3 nM
- potency estimated from few doses (compound concentrations:100 nM and 1000 nM (sheet 'Lestaurtinib' of Supplementary Table 1),run:Lestaurtinib_02741_R3,Plate:MR023): 88.4 nM
- potency estimated from few doses (compound concentrations:100 nM and 1000 nM (sheet 'Lestaurtinib' of Supplementary Table 1),run:Lestaurtinib_02748_R1,Plate:MR024): 86 nM
- potency estimated from few doses (compound concentrations:100 nM and 1000 nM (sheet 'Lestaurtinib' of Supplementary Table 1),run:Lestaurtinib_02748_R3,Plate:MR024): 98 nM
- potency estimated from few doses (compound concentrations:100 nM and 1000 nM (sheet 'Lestaurtinib' of Supplementary Table 1),run:Lestaurtinib_02752_R1,Plate:MR025): 92.9 nM
- potency estimated from few doses (compound concentrations:100 nM and 1000 nM (sheet 'Lestaurtinib' of Supplementary Table 1),run:Lestaurtinib_02752_R3,Plate:MR025): 99.3 nM
- potency estimated from few doses (compound concentrations:100 nM and 1000 nM (sheet 'Lestaurtinib' of Supplementary Table 1),run:Lestaurtinib_02765_R3,Plate:MR026): 82.4 nM
- potency estimated from few doses (compound concentrations:100 nM and 1000 nM (sheet 'Lestaurtinib' of Supplementary Table 1),run:Lestaurtinib_02766_R1,Plate:MR027): 99.2 nM
